Data published in PubChem BioAssay (EPA / NIEHS).
Inconclusive results are not listed. Active and inactive are the calls of the source. How the source made its calls, unless noted: active means hit-call score of the fitted dose curve at least 0.9, where 1 is the maximum; inactive means score below 0.9.

Columns and labels:
[1] = TOX21_TR_RXR_BLA_Agonist_Followup_viability: Viability Assessment in the Tox21 Thyroid Hormone Receptor beta Retinoid X Receptor alpha (RXRa) Agonism Beta-lactamase (BLA) Follow-Up Assay (AID 2283970; active means hit-call score of the fitted dose curve at least 0.9, where 1 is the maximum)
Summary of the method: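 RXRa-UAS-bla HEK293T cells, 2,500/well in phenol red-free DMEM with 2% charcoal-stripped FBS, dosed for 16 h at 37C. Viability measured by CellTiter-Glo ATP luminescence; fitted bidirectionally against DMSO baseline, loss of signal indicating cytotoxicity.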

[2] = CCTE_Harrill_HTTr_Viability_DMEM_6hr: (Pilot) CCTE's 6-hour Cell Viability Assessment for the High-Throughput Transcriptomics (HTTr) Platform, in MCF-7 cells cultured in DMEM + 10% fetal bovine serum, Harrill Lab (AID 2283973)
Summary of the method: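 MCF-7 cells in DMEM + 10% FBS, eight-point dilution series, 6 h exposure. Membrane integrity by propidium iodide exclusion with high-content imaging; bidirectional fit versus DMSO.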

[3] = CCTE_Harrill_HTTr_Viability_DMEM_12hr: (Pilot) CCTE's 12-hour Cell Viability Assessment for the High-Throughput Transcriptomics (HTTr) Platform, in MCF-7 cells cultured in DMEM + 10% fetal bovine serum, Harrill Lab (AID 2283974)
Summary of the method: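 MCF-7 cells in DMEM + 10% FBS exposed 12 h to an eight-point dilution series; membrane integrity scored by propidium iodide exclusion with high-content imaging, bidirectional fitting versus DMSO.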

[4] = CCTE_Harrill_HTTr_Viability_DMEM_24hr: (Pilot) CCTE's 24-hour Cell Viability Assessment for the High-Throughput Transcriptomics (HTTr) Platform, in MCF-7 cells cultured in DMEM + 10% fetal bovine serum, Harrill Lab (AID 2283975)
Summary of the method: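 MCF-7 cells in DMEM with 10% FBS exposed for 24 hours to an eight-point dilution series. Membrane integrity by propidium iodide exclusion with high content imaging; bidirectional fit against DMSO.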

[5] = CCTE_Harrill_HTTr_Viability_PRF_DMEM_6hr: (Pilot) CCTE's 6-hour Cell Viability Assessment for the High-Throughput Transcriptomics (HTTr) Platform, in MCF-7 cells cultured phenol red-free DMEM + 10% charcoal-stripped fetal bovine serum, Harrill Lab (AID 2283976)
Summary of the method: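 MCF-7 cells in phenol red-free DMEM with 10% charcoal-stripped FBS exposed 6 hours to an eight-point dilution series. Propidium iodide exclusion imaged; curves fitted bidirectionally against DMSO.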

[6] = CCTE_Harrill_HTTr_Viability_PRF_DMEM_12hr: (Pilot) CCTE's 12-hour Cell Viability Assessment for the High-Throughput Transcriptomics (HTTr) Platform, in MCF-7 cells cultured in phenol red-free DMEM + 10% charcoal-stripped fetal bovine serum, Harrill Lab (AID 2283977)
Summary of the method: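 MCF-7 cells in phenol red-free DMEM with 10% charcoal-stripped FBS exposed 12 hours to an eight-point dilution series. Viability assessed by high-content imaging of propidium iodide exclusion; bidirectional fit versus DMSO.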

[7] = CCTE_Harrill_HTTr_Viability_PRF_DMEM_24hr: (Pilot) CCTE's 24-hour Cell Viability Assessment for the High-Throughput Transcriptomics (HTTr) Platform, in MCF-7 cells cultured in phenol red-free DMEM + 10% charcoal-stripped fetal bovine serum, Harrill Lab (AID 2283980)
Summary of the method: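 MCF-7 cells in phenol red-free DMEM with 10% charcoal-stripped FBS, eight-point dilution series, 24 h exposure. Membrane integrity by propidium iodide exclusion with high content imaging; bidirectional fit vs DMSO.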

[8] = CCTE_Harrill_HTTr_Apoptosis_DMEM_6hr: (Pilot) CCTE's 6-hour Apoptosis Assessment for the High-Throughput Transcriptomics (HTTr) Platform, in MCF-7 cells cultured in DMEM + 10% fetal bovine serum, Harrill Lab (AID 2283981)
Summary of the method: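 Caspase-3/7 activation read by high content imaging with CellEvent Caspase 3/7 Green in MCF-7 cells (DMEM + 10% FBS), 6 h after dosing; eight-point dilution series. Bidirectional fitting relative to DMSO baseline.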

[9] = CCTE_Harrill_HTTr_Apoptosis_DMEM_12hr: (Pilot) CCTE's 12-hour Apoptosis Assessment for the High-Throughput Transcriptomics (HTTr) Platform, in MCF-7 cells cultured in DMEM + 10% fetal bovine serum, Harrill Lab (AID 2283982)
Summary of the method: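 MCF-7 cells in DMEM + 10% FBS, exposed 12 h to an eight-point dilution series; caspase-3/7 activation imaged with CellEvent Green. Bidirectional fit versus DMSO.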

[10] = CCTE_Harrill_HTTr_Apoptosis_DMEM_24hr: (Pilot) CCTE's 24-hour Apoptosis Assessment for the High-Throughput Transcriptomics (HTTr) Platform, in MCF-7 cells cultured in DMEM + 10% fetal bovine serum, Harrill Lab (AID 2283983)
Summary of the method: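 MCF-7 cells in DMEM + 10% FBS, eight-point dilution series, 24 h exposure. Caspase-3/7 activation imaged by high-content imaging with CellEvent Caspase 3/7 Green. Bidirectional curve fitting against DMSO baseline.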

[11] = CCTE_Harrill_HTTr_Apoptosis_PRF_DMEM_6hr: (Pilot) CCTE's 6-hour Apoptosis Assessment for the High-Throughput Transcriptomics (HTTr) Platform, in MCF-7 cells cultured phenol red-free DMEM + 10% charcoal-stripped fetal bovine serum, Harrill Lab (AID 2283984)
Summary of the method: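 MCF-7 cells in phenol red-free DMEM + 10% charcoal-stripped FBS, eight-point dilution series, 6 h exposure. Caspase-3/7 activation imaged by high-content imaging with CellEvent Caspase 3/7 Green; bidirectional fit versus DMSO baseline.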

[12] = CCTE_Harrill_HTTr_Apoptosis_PRF_DMEM_24hr: (Pilot) CCTE's 24-hour Apoptosis Assessment for the High-Throughput Transcriptomics (HTTr) Platform, in MCF-7 cells cultured in phenol red-free DMEM + 10% charcoal-stripped fetal bovine serum, Harrill Lab (AID 2283986)
Summary of the method: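 MCF-7 cells in phenol red-free DMEM with 10% charcoal-stripped FBS, exposed 24 h across an eight-point dilution series. Caspase-3/7 activation imaged with CellEvent Green by high content imaging; bidirectional fitting against DMSO.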

Row | Compound | outcome [1] | outcome [2] | AC50 [3] | AC50 [4] | outcome [5] | AC50 [6] | AC50 [7] | outcome [8] | outcome [9] | AC50 [10] | outcome [11] | AC50 [12]
1 | C=C(c1ccc(C(=O)O)cc1)c1cc2c(cc1C)C(C)(C)CCC2(C)C | inactive | – | – | – | – | – | – | – | – | – | – | –
2 | CCCCc1oc2ccccc2c1C(=O)c1cc(I)c(OCCN(CC)CC)c(I)c1 | – | inactive | 46.3 µM (active) | 73.9 µM (active) | inactive | 39.5 µM (active) | 70.4 µM (active) | inactive | inactive | 81.6 µM (active) | inactive | 74.5 µM (active)
